Compounds with a hit are over-represented: about 2.4% of the library has one in this group of screens.
Cardiac RTF inh = cardiac RTF calcium desensitization; inhibition, % at 7.15 µM; IANBD-labeled cardiac RTF, Ca2+ fluorescence; hit rate 0.12% among 340,000; AID 493244; P19429+P45379;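 active means inhibition above the mean inhibition of all tested compounds plus 3 SD, cut at about 17% in these data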;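 further: assay run at fixed EC70 calcium of 1.6 mM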
CRFBP-R2 agonist = CRF-BP/CRF-R2 complex agonism; activation, % at 13.2 µM; HEK293 CRF-R2/CRF-BP, calcium dye fluorescence (FLIPR); percent of saturating CRF peptide response; AID 588473; hit rate 0.46% among 350,000;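 active means activation of at least 50%, plus an integration ratio under a set limit after plate pattern correction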;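 further: plate controls were neutral control wells without compound for no effect and CRF at EC100 for full effect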
cardiac RTF act = cardiac RTF calcium sensitization; IANBD-labeled TnC RTF fluorescence at EC20 calcium; 0% EC20 calcium, 100% full calcium; hit rate 0.24% among 340,000; AID 493008; activation, % at 7.2 µM;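 active means activation above the mean over all tested compounds plus 3 SD, cut at about 30% in these data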;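 further: rise in fluorescence read as greater calcium sensitivity of cardiac thin filaments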
ANO1 block = blocks the mouse calcium-activated chloride channel TMEM16A; Q8BHY3; HEK293 TMEM16A/YFP iodide influx fluorescence, ionomycin; normalized B-score (activity score, 25-100; higher = stronger inhibition) at 10 µM; hit rate 1.2% among 310,000;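 active means ratio plate-corrected score three or more library SD toward inhibition, starting fluorescence score within five deviations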;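 further: score derived from kinetic fluorescence span divided by baseline fluorescence per well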
ANO1 activ = activators or potentiators of mouse TMEM16A chloride channel; hit rate 0.3% among 340,000; Q8BHY3; B-score at 10 µM; HEK293 TMEM16A/YFP-H148Q/I152L, iodide quench fluorescence; active compounds read low;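 active means fluorescence-ratio B-score plate-corrected deviation score at least 3 library SD below zero, with starting fluorescence score within 5 deviations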;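 further: channel opened by trigger with iodide after compound preincubation; score built on the fluorescence ratio of max minus min over baseline; more negative score means more quench and so TMEM16A activation or potentiation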
CRFBP-R2 block = CRF-BP/CRF-R2 complex antagonism | hit rate 0.59% among 350,000 | HEK293 CRF-R2/CRF-BP, CRF-induced calcium fluorescence | inhibition, % at 11.8 µM;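 active means inhibition of the ligand-induced calcium signal above about 50% at the single tested concentration, limit read from the data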
TMEM16A reconf = re-confirmation of mouse TMEM16A chloride channel inhibitors. shares compounds with ANO1 block. HEK293 TMEM16A/YFP-H148Q, iodide quench fluorescence; ionomycin added to raise cell calcium. inhibition, % at 10 µM. hit rate 39% among 2,300;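 active means mean duplicate percent inhibition, scaled so buffer wells are 0 and the reference blocker 100, over three buffer SD above buffer mean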
TMEM16A Ca cntr = calcium mobilization counter-screen hit for TMEM16A inhibitor series | shares compounds with ANO1 block | TMEM16A/YFP HEK293, Fluo4 calcium mobilization | calcium response (% of ionomycin), % at 10 µM | hit rate 2% among 2,300;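 active means duplicate-averaged calcium signal over 20% of the ionomycin maximum, relative to buffer baseline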;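 further: each well's signal is peak minus trough fluorescence divided by its pre-addition baseline; 0% = buffer wells and 100% = ionomycin wells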
YFP-HEK293 quench = acts in parental YFP-HEK293 cells lacking TMEM16A, counter-screen; iodide YFP quench, ionomycin; shares compounds with ANO1 block; YFP ratio F(max-min)/F0 at 10 µM; 2,300 tested, under 10 active;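 active means yellow fluorescent protein signal ratio exceeding the buffer control mean by over 5 SD of those controls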;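 further: ratio is mean of duplicate wells from kinetic YFP trace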
ClC-1 rat inh = selectivity of TMEM16A inhibitors: inhibition of rat ClC-1 chloride channel. CHO ClC-1-YFP, iodide influx fluorescence quench; iodide control reads 0, buffer control 100. 2,300 tested, under 10 active. AID 652236. ratio percent, % at 10 µM. shares compounds with ANO1 block;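 active means duplicate-mean ratio percent above the mean of iodide-only control wells, which defines zero, plus 5 of their SD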;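 further: higher percent means stronger block of ClC-1 iodide influx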
An asterisk follows results filed as active; i = inactive; nt = not tested or not shown.

SMILES	Cardiac RTF inh	CRFBP-R2 agonist	cardiac RTF act	ANO1 block	ANO1 activ	CRFBP-R2 block	TMEM16A reconf	TMEM16A Ca cntr	YFP-HEK293 quench	ClC-1 rat inh
O=C(Cc1cccs1)N1CCC2(CC1)OCCO2	-7	-2	-3	i	i	5	i	i	-0.94	-2
Clc1ccc(CCNCc2ccncc2)c(Cl)c1	-5	1	0	25*	i	9	i	i	-1.2	-6
c1ccc(CCN2CCC(N3CCN(c4ccccc4)CC3)CC2)cc1	-3	10	0	25*	i	-1	i	i	-1.4	2
COC(=O)C1=C(c2cc3ccccc3s2)C[C@@H]2CC[C@H]1N2C	2	-3	-1	nt	i	9	nt	nt	nt	nt
O=C(Nc1ccc(C(F)(F)F)cc1)c1cccn(Cc2ccc3c(c2)OC(F)(F)O3)c1=O	0	1	-3	25*	i	-18	i	i	-0.99	-12
O=[N+]([O-])c1cc(-c2ccc([As](=O)(O)O)cc2)ccc1[As](=O)(O)O	nt	nt	nt	i	nt	nt	nt	nt	nt	nt
O=C1CC23c4ccccc4N4C(=O)CC5OCC=C6CN1C2CC6C5C43 (stereo not drawn)	1	1	-7	nt	i	1	nt	nt	nt	nt
CCN(CC)c1ccc(N=Cc2c(O)n(-c3ccc(Cl)cc3)c(=O)[nH]c2=O)cc1	-4	2	4	i	i	-11	i	i	-0.85	10
Cn1nc(-c2ccc(OCC(=O)N3CCN(Cc4ccccc4)CC3)cc2)c2ccccc2c1=O	0	0	-2	100*	i	16	20%*	i	-0.96	-14
O=c1[nH]c(=O)n(CCC2=CCCCC2)c(O)c1C=NC1CCN(Cc2ccccc2)CC1	1	2	2	25*	i	-33	i	i	-0.96	-7
c1ccc2c(c1)[nH]c1cnccc12	5	-2	-3	i	i	10	nt	nt	nt	nt
O=[N+]([O-])c1ccc(N2CCCCCC2)c2ncccc12	-2	0	-3	25*	i	10	i	i	-0.88	1
CCC(=NCc1ccco1)c1c(O)n(C)c(=O)n(C)c1=O	-16	1	0	i	i	10	nt	nt	nt	nt
N#CC(C#N)=Cc1ccc(-c2ccccc2)o1	nt	nt	nt	i	nt	nt	nt	nt	nt	nt
CN1CCc2nc(N)c(C#N)c(-c3ccccc3)c2C1	-1	0	10	i	i	12	i	i	-0.95	-2
O=[N+]([O-])c1ccc(N2CCCC(C(F)(F)F)C2)c2ccncc12 (stereo not drawn)	-5	-3	0	100*	i	-12	20%*	i	-0.88	-24
O=[N+]([O-])c1ccc(N2CCOCC2)c2c1no[n+]2[O-]	nt	-3	nt	nt	nt	-9	nt	nt	nt	nt
COC(=O)C1=C(c2ccc3ccccc3c2)C[C@@H]2CC[C@H]1N2C	0	1	-2	nt	i	-3	nt	nt	nt	nt
CN1C(=O)C(C)(C2=CCCCC2)C(=O)NC1=S (stereo not drawn)	-4	2	-1	nt	i	-10	nt	nt	nt	nt
Cc1oc(-c2cccs2)nc1CSCC(=O)N1CCC2(CC1)OCCO2	2	0	0	i	i	11	nt	nt	nt	nt
CCC(=NCCc1ccccc1)c1c(O)n(C)c(=O)n(C)c1=O	2	-5	4	25*	i	-3	i	i	-1.1	-6
S=P(NCCSCc1ccccc1)(N1CC1)N1CC1	2	3	1	nt	i	11	nt	nt	nt	nt
COc1ccc2c(C)c(CC(=O)N3C[C@H]4C[C@@H](C3)c3cccc(=O)n3C4)c(=O)oc2c1C	-3	0	-2	i	i	-4	nt	nt	nt	nt
Cc1cccc(N2C(=O)NC(=O)/C(=C/c3cc4c(cc3[N+](=O)[O-])OCO4)C2=O)c1	-21	0	1	i	i	-7	i	120%*	-0.84	-14
